Read-out in experiment [1]: E-selectin (Homo sapiens) (UniProt P16581)
The experiment in a line: BSK_3C_Eselectin: BioMAP Diversity Plus: 3C Assay for Eselectin Biomarker Activity (AID 2283015).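 Note: cell surface E-selectin protein quantified by ELISA 24 h after dosing.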 The note with it: primary human endothelial cells (HUVEC); actives raise or lower the signal. Put shortly: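 HUVEC, 3C stimulation; compound exposure 24 h; E-selectin by ELISA; gain- or loss-of-signal fitted bidirectionally vs DMSO baseline.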

Read-out in experiment [2]: Interleukin-1 alpha (IL1a), IL1A (gene 3552)
The experiment in a line: BSK_BE3C_IL1a: BioMAP Diversity Plus: BE3C Assay for Interleukin-1 alpha (IL1a) Biomarker Activity (AID 2283016). The note with it: primary human bronchial epithelial cells; actives raise or lower the signal. Put shortly: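 Signal from IL-1a ELISA, taken 24 h after chemical dosing of human bronchial epithelial cells, is compared with DMSO as baseline using bidirectional curve fitting.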

Read-out in experiment [3]: Monocyte Chemoattractant Protein-1 (MCP1), CCL2 (gene 6347)
The experiment in a line: BSK_3C_MCP1: BioMAP Diversity Plus: 3C Assay for Monocyte Chemoattractant Protein-1 (MCP1) Biomarker Activity (AID 2283017). The note with it: primary human endothelial cells (HUVEC); actives raise or lower the signal. Summed up: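 HUVEC, 3C system; 24 h chemical exposure; MCP-1 by ELISA; bidirectional curve fit vs DMSO baseline.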

Read-out in experiment [4]: Monocyte Chemoattractant Protein-1 (MCP1), CCL2 (gene 6347)
Nature of the experiment: BSK_4H_MCP1: BioMAP Diversity Plus: 4H Assay for Monocyte Chemoattractant Protein-1 (MCP1) Biomarker Activity (AID 2283018). The note with it: primary human endothelial cells (HUVEC); actives raise or lower the signal. Put shortly: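 Endothelial cells from umbilical vein were treated with test chemical, then after 24 h MCP-1 levels were quantified by ELISA; endpoint values came from bidirectional fitting with DMSO as baseline of activity.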

Read-out in experiment [5]: Human Leukocyte Antigen - DR isotype (HLADR), HLA-DRA (gene 3122)
Nature of the experiment: BSK_3C_HLADR: BioMAP Diversity Plus: 3C Assay for Human Leukocyte Antigen - DR isotype (HLADR) Biomarker Activity (AID 2283019).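 Note: ELISA of cell-surface HLA-DR on HUVEC 24 h after dosing.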 Conditions: primary human endothelial cells (HUVEC); actives raise or lower the signal. Summed up: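 HUVEC, 3C stimulation, 24 h post-dose; HLA-DR by ELISA; bidirectional curve fit vs DMSO baseline; gain or loss of signal scored.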

Read-out in experiment [6]: Interleukin-8 (IL8), CXCL8 (gene 3576)
Nature of the experiment: BSK_3C_IL8: BioMAP Diversity Plus: 3C Assay for Interleukin-8 (IL8) Biomarker Activity (AID 2283020). Conditions: primary human endothelial cells (HUVEC); actives raise or lower the signal. Summed up:
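Endothelial primary cells of human umbilical vein origin are dosed with chemical; after 24 h the IL-8 biomarker is measured by ELISA, and concentration–response is fitted in both directions versus DMSO.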

Read-out in experiment [7]: Monokine induced gamma interferon (MIG), CXCL9 (gene 4283)
The experiment in a line: BSK_3C_MIG: BioMAP Diversity Plus: 3C Assay for Monokine induced gamma interferon (MIG) Biomarker Activity (AID 2283021). Conditions: primary human endothelial cells (HUVEC); actives raise or lower the signal. Put shortly: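 Endothelial primary cells (human umbilical vein) are dosed with test chemical in the 3C system. MIG levels are measured by ELISA at 24 h and fitted in both directions relative to DMSO.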

For experiment [8], the target named is human Vitamin D Receptor (VDR), VDR (gene 7421) (UniProt P11473). The experiment in a line: ATG_VDR_TRANS: Attagene TRANS-FACTORIAL HepG2 Assay for human Vitamin D Receptor (VDR) (AID 2283022; active = hit-call score of the fitted dose curve at least 0.9, where 1 is the maximum). Put shortly: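 RT-PCR/capillary electrophoresis read-out of reporter mRNA induction in transiently transfected HepG2; 24 h dosing; chimeric NR-Gal4 (TRANS format); gain-of-signal fit against DMSO baseline.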
human Vitamin D Receptor (VDR), VDR (gene 7421), sequence (P11473 whole entry, looked up, the tested form may be a part): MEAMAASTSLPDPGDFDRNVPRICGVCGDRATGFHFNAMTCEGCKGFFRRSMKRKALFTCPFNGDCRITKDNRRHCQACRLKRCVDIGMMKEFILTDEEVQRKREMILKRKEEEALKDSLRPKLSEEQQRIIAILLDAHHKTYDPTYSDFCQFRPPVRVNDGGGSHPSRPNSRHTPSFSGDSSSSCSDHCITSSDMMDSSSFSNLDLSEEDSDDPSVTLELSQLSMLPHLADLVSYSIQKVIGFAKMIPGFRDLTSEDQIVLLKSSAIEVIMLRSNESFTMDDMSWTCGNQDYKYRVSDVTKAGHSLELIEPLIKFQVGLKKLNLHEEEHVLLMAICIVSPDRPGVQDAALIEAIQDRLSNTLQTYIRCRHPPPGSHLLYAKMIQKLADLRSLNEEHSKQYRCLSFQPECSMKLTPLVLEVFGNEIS

The nature of experiment [9]: BSK_3C_SRB: Viability Assessment in the BioMAP Diversity Plus: 3C Assay (AID 2283023).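 Note: fitted both ways against DMSO so a hit may be signal rise or drop.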 Conditions: primary human endothelial cells (HUVEC). Put shortly:
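HUVEC, 24 h post-dose; 10% TCA fix, 0.1% SRB stain, A560 nm. Bidirectional curve fit vs DMSO negative control.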

Read-out in experiment [10]: Matrix Metallopeptidase 1 (MMP1), MMP1 (gene 4312)
Nature of the experiment: BSK_BE3C_MMP1: BioMAP Diversity Plus: BE3C Assay for Matrix Metallopeptidase 1 (MMP1) Biomarker Activity (AID 2283024). Conditions: primary human bronchial epithelial cells; actives raise or lower the signal. Summed up: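 MMP1 signal, measured by ELISA after a 24 h chemical exposure of human primary bronchial epithelial cells, is analysed with bidirectional fitting using DMSO as negative control.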

Experiment [11] is described as follows: BSK_3C_Vis: BioMAP Diversity Plus: 3C Assay for Morphology Visualization (AID 2283025).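 Note: fitted both ways so gain or loss versus DMSO counts.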 Conditions: primary human endothelial cells (HUVEC). Summed up: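 Morphology read by light microscopy serves as a background control for the multiplexed 3C assay in human umbilical vein endothelial cells, taken 24 h after dosing, with DMSO as the negative control and bidirectional curve fitting.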

Read-out in experiment [12]: Pselectin, SELP (gene 6403)
The experiment in a line: BSK_4H_Pselectin: BioMAP Diversity Plus: 4H Assay for Pselectin Biomarker Activity (AID 2283026). Conditions: primary human endothelial cells (HUVEC); actives raise or lower the signal. Summed up: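 Endothelial primary cells (human umbilical vein) are dosed, incubated 24 h, and assayed for surface P-selectin by ELISA; responses in either direction are fitted relative to the DMSO negative control.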

A short description of experiment [13]: BSK_4H_SRB: Viability Assessment in the BioMAP Diversity Plus: 4H Assay (AID 2283027).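 For AC50: curves fitted both ways versus DMSO so AC50 may be loss or gain.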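 Note: cells exposed to compound for 24 h before staining.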 Conditions: primary human endothelial cells (HUVEC). Put shortly: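 Cytotoxicity read-out in primary human endothelial cells: after 24 h compound exposure, cells were TCA-fixed (10%), stained with 0.1% SRB and absorbance taken at 560 nm. Values fitted in both directions relative to DMSO.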

Experiment [14] in a line: BSK_BE3C_SRB: Viability Assessment in the BioMAP Diversity Plus: BE3C Assay (AID 2283028). The note with it: primary human bronchial epithelial cells. Put shortly: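 Primary human bronchial epithelium; chemical dosing, 24 h; 10% TCA fix, 0.1% SRB stain, A560; bidirectional fit vs DMSO baseline.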
Read-out in experiment [15]: Thrombomodulin, THBD (gene 7056)
The experiment in a line: BSK_3C_Thrombomodulin: BioMAP Diversity Plus: 3C Assay for Thrombomodulin Biomarker Activity (AID 2283029). Conditions: primary human endothelial cells (HUVEC); actives raise or lower the signal. Put shortly:
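Endothelial cells from umbilical vein are dosed with test chemical and incubated 24 h. Thrombomodulin is then quantified by ELISA, with DMSO serving as negative control and activity baseline.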

Read-out in experiment [16]: Urokinase-type plasminogen activator receptor (uPAR), PLAUR (gene 5329)
Nature of the experiment: BSK_4H_uPAR: BioMAP Diversity Plus: 4H Assay for Urokinase-type plasminogen activator receptor (uPAR) Biomarker Activity (AID 2283030). The note with it: primary human endothelial cells (HUVEC); actives raise or lower the signal. Summed up: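 HUVEC, 24 h post-dose; uPAR by ELISA; bidirectional fit vs DMSO baseline.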

Read-out in experiment [17]: Vascular endothelial growth factor receptor 2 (Homo sapiens) (UniProt P35968)
The experiment in a line: BSK_4H_VEGFRII: BioMAP Diversity Plus: 4H Assay for Vascular endothelial growth factor receptor 2 (VEGFR2) Biomarker Activity (AID 2283031).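 For AC50: cell-surface VEGFR2 protein level quantified by ELISA.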 Conditions: primary human endothelial cells (HUVEC); actives raise or lower the signal. Summed up:
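HUVEC (human primary), 4H system; 24 h post-dose; VEGFRII by ELISA; bidirectional curve fit vs DMSO baseline; gain or loss of signal scored.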

The target in experiment [18] is human Retinoid X Receptor beta (RXRb), RXRB (gene 6257) (UniProt P28702). The experiment in a line: ATG_RXRb_TRANS: Attagene TRANS-FACTORIAL HepG2 Assay for human Retinoid X Receptor beta (RXRb) (AID 2283013; active = hit-call score of the fitted dose curve at least 0.9, where 1 is the maximum). Put shortly: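 Chimeric receptor-Gal4 activity was assessed in transiently transfected human HepG2 cells after 24 h exposure. Transcripts from GAL4-UAS reporters were quantified by fluorescent RT-PCR and capillary electrophoresis, with DMSO as negative control and baseline.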
human Retinoid X Receptor beta (RXRb), RXRB (gene 6257), sequence (P28702 whole entry, looked up, the tested form may be a part): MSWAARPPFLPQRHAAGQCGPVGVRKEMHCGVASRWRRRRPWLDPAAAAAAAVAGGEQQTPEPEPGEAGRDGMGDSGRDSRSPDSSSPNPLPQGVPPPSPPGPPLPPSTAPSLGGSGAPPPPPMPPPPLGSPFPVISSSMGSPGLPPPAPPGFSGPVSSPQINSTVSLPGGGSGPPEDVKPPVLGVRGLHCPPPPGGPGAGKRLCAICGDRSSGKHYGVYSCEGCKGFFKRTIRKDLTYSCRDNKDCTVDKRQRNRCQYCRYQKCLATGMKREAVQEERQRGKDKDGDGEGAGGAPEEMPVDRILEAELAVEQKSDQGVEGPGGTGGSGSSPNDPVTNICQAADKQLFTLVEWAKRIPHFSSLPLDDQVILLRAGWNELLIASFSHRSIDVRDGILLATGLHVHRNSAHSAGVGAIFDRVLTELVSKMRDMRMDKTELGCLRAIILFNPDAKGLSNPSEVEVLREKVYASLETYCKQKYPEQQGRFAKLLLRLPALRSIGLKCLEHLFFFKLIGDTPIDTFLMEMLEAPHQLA

Records with an inconclusive call do not appear. Active and inactive are the calls of the source. Rule for the calls, unless noted: active = hit-call score of the fitted dose curve at least 0.9, where 1 is the maximum; inactive = score below 0.9.

E-selectin (Homo sapiens), sequence (P16581 whole entry, looked up): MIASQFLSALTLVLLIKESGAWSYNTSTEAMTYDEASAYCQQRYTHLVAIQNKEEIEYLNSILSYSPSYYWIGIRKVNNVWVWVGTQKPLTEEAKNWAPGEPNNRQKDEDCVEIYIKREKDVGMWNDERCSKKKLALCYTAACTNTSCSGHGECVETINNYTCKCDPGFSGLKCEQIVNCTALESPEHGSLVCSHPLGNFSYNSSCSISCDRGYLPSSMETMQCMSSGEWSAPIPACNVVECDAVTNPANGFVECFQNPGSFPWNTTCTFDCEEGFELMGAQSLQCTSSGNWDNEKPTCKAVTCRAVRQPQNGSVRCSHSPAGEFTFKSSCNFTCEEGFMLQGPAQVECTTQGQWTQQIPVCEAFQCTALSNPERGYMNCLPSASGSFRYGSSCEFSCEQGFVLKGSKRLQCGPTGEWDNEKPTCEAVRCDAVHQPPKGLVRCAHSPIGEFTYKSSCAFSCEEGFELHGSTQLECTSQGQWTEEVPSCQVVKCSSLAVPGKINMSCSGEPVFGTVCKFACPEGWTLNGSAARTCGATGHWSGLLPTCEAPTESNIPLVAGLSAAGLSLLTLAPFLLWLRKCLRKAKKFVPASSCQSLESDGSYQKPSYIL

Turning to `Cc1cn([C@H]2C=C[C@@H](CO)O2)c(=O)[nH]c1=O`, the result in experiment [1], in [2], in [3], in experiment [4], in experiment [5] and in experiment [6] was inactive. For the same compound, the result in experiment [7], in experiment [8], in experiment [9], in experiment [10], in experiment [11] and in experiment [12] was inactive. The outcome in experiment [13], in experiment [14], in [15], in experiment [16] and in [17] was inactive.

As for `CCCCC(CC)COP(=O)(OCC(CC)CCCC)OCC(CC)CCCC` (stereo unspecified), the result in experiment [1], in [2], in experiment [7], in experiment [8], in experiment [10] and in [14] was inactive. In experiment [15], the result was inactive. The AC50 was 18.2 µM (active) in experiment [3]; 20 µM (active) in experiment [4]; 14 µM (active) in experiment [6]; 20 µM (active) in experiment [9]; 13.7 µM (active) in experiment [11]; 12.2 µM (active) in experiment [12]. Also, the AC50 in experiment [13], in [16] and in experiment [17] was 20 µM (active) in each case.

For the compound `CN(C)CCCN(C)CCCN(C)C`, in [18], the AC50 was 23.8 µM (active). The outcome in experiment [1], in experiment [2], in experiment [3], in experiment [4], in experiment [6] and in experiment [7] was inactive. For the same compound, the outcome in experiment [9], in experiment [10], in experiment [11], in experiment [12], in experiment [13] and in experiment [14] was inactive. Besides, the outcome in [15], in experiment [16] and in experiment [17] was inactive.

Take `COC(=O)CCC(=O)OC`: the outcome in experiment [1], in experiment [2], in [3], in experiment [4], in experiment [5] and in [6] was inactive. Further, the outcome in [7], in [9], in experiment [10], in experiment [11], in [12] and in experiment [13] was inactive. Besides, the outcome in [14], in experiment [15], in experiment [16] and in experiment [17] was inactive.

For `CC(C)NCC(O)c1ccc(O)c(O)c1` (stereo unspecified), the result in experiment [18], in [1], in experiment [2], in [3], in experiment [4] and in experiment [5] was inactive. In addition, the result in experiment [6], in experiment [7], in [9], in experiment [10], in [11] and in experiment [12] was inactive. The result in [13], in [14], in [15], in experiment [16] and in experiment [17] was inactive.

On to `OCC(CO)n1cnc(-c2ccc(F)cc2)c1-c1ccnc(Oc2ccccc2)n1`, for which the outcome in experiment [1], in [2], in [4], in experiment [7], in experiment [9] and in experiment [11] was inactive. Moreover, the result in experiment [12], in experiment [13], in experiment [14], in [16] and in experiment [17] was inactive. Moreover, the AC50 in experiment [3] is 1.08 µM (active); in experiment [6] it was 0.852 µM (active); in experiment [10], 0.594 µM (active); in [15], 2.28 µM (active).

As to `Cc1occc(=O)c1O`, the outcome in experiment [1], in experiment [2], in experiment [3], in [4], in experiment [6] and in experiment [7] was inactive. Also, the call in experiment [8], in experiment [9], in [10], in experiment [11], in experiment [12] and in [13] was inactive. Moreover, the outcome in experiment [14], in experiment [15], in experiment [16] and in experiment [17] was inactive.

As to `CC(C)c1cccc(C(C)C)c1NC(=O)NS(=O)(=O)c1cc(C(C)(C)O)co1`, the outcome in [1], in [2], in [3], in [4], in experiment [5] and in experiment [6] was inactive. In addition, the outcome in experiment [7], in experiment [8], in [9], in experiment [10], in experiment [11] and in experiment [12] was inactive. The outcome in experiment [13], in experiment [14], in experiment [15], in experiment [16] and in [17] was inactive.

As for `CC(C)(C)c1ccccc1`, the result in experiment [1], in experiment [2], in experiment [3], in experiment [4], in experiment [6] and in experiment [7] was inactive. Also, the result in experiment [8], in experiment [9], in experiment [10], in [11], in [12] and in experiment [13] was inactive. Moreover, the result in experiment [14], in [15], in experiment [16] and in experiment [17] was inactive.

The values are drawn from PubChem BioAssay (EPA / NIEHS).
